Measured values from PubChem BioAssay (NCATS).
Where “and” joins values, the source holds several entries; their conditions need not be identical. Equal values may be shown once. Inconclusive results are not listed. Calls of active or inactive are those of the source. The call rests on the fitted dose curve. Numbered stars: 1 amine (or outer) side, 2 acyl side, 3 side chain; on linkers, the order of the positions; unused ones are H or OH. Bridge positions count the residues as written; N and C are the ends. Square brackets hold non-standard residues; d marks the D form. Peptide text beside a SMILES is read from it. I, II: the chains in the order shown. Actinocin(9to1) = Cc1c2oc3c(C)ccc(C(=O)[*:1])c3nc-2c(C(=O)[*:2])c(N)c1=O; NMeV = CN[C@H](C(=O)O)C(C)C; Sar = CNCC(=O)O

molecular target: Vitamin D3 receptor (Homo sapiens) (UniProt P11473); assay: qHTS assay for small molecule agonists of vitamin D receptor signaling (AID 588543); conditions: HEK293T VDR-UAS-bla, beta-lactamase ratio, 16 h; series mostly up to 76.8 µM;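 further: 0% = DMSO basal and 100% = reference agonist control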
How it was run: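 Reporter cells (HEK293T, VDR-UAS-bla) were seeded in medium with 2% charcoal-stripped serum and incubated 5 h, then compounds in concentration series were added for 16 h at 37 °C. Stimulation was scaled between DMSO basal and 50 nM 1α,25-dihydroxyvitamin D3.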

| SMILES | outcome |
| --- | --- |
| CCCCCCc1ccc(O)cc1O | inactive |
| C[C@H]1C[C@H]2[C@@H]3CCC4=CC(=O)C=C[C@]4(C)[C@@]3(Cl)[C@@H](O)C[C@]2(C)[C@@]1(O)C(=O)CO | inactive |
| Cc1cc(=O)n(-c2ccccc2)n1C | inactive |
| COC1=CC(=O)C[C@@H](C)[C@]12Oc1c(Cl)c(OC)cc(OC)c1C2=O | inactive |
| Oc1c(Cl)cc(Cl)cc1Sc1cc(Cl)cc(Cl)c1O | inactive |
| Cc1c2oc3c(C)ccc(C(=O)N[C@@H]4C(=O)N[C@H](C(C)C)C(=O)N5CCC[C@H]5C(=O)N(C)CC(=O)N(C)[C@@H](C(C)C)C(=O)O[C@@H]4C)c3nc-2c(C(=O)N[C@@H]2C(=O)N[C@H](C(C)C)C(=O)N3CCC[C@H]3C(=O)N(C)CC(=O)N(C)[C@@H](C(C)C)C(=O)O[C@@H]2C)c(N)c1=O (I: T[dV]P[Sar][NMeV] / II: T[dV]P[Sar][NMeV]; ester I:1-I:C, II:1-II:C; linker I:N-II:N via Actinocin(9to1)) | inactive |
| CC(=O)Oc1ccc(C(c2ccc(OC(C)=O)cc2)c2ccccn2)cc1 | inactive |
| O=C1OC(c2ccc(O)cc2)(c2ccc(O)cc2)c2ccccc21 | inactive |
| CC(O)C(=O)O (configuration not stated) | inactive |
| O=C(O)CCCCC(=O)O | inactive |
| Oc1ccc(Cl)cc1Sc1cc(Cl)ccc1O | inactive |
| CC/C(=C(/CC)c1ccc(O)cc1)c1ccc(O)cc1 | inactive |
| CC(C)(C)CC(C)(C)c1ccc(OCCOCC[N+](C)(C)Cc2ccccc2)cc1 | inactive |
| CC(C)(Oc1ccc(Cl)cc1)C(=O)O | inactive |
| C[C@]12CC[C@@H]3c4ccc(O)cc4CC[C@H]3[C@@H]1CC[C@@H]2O | inactive |
| CN(C)C(=S)SC(=S)N(C)C | inactive |
| COc1cccc2c1C(=O)c1c(O)c3c(c(O)c1C2=O)C[C@@](O)(C(=O)CO)C[C@@H]3O[C@H]1C[C@H](N)[C@H](O)[C@H](C)O1 | inactive |
| Oc1c(I)cc(Cl)c2cccnc12 | inactive |

system: not listed separately; assay: qHTS assay for small molecule agonists of retinoid X receptor alpha signaling (AID 588544); conditions: HEK293T RXRa-UAS-bla, beta-lactamase reporter, 18 h; 530 nm emission

| SMILES | max response |
| --- | --- |
| CC(O)(P(=O)(O)O)P(=O)(O)O | -19.3% |
| CCCCCCc1ccc(O)cc1O | -14.8% and 0.183% |
| C=CCc1ccc(O)c(OC)c1 | -13.4% and -16.3% |
| Cc1cc(=O)n(-c2ccccc2)n1C | -30.7% |
| O=C1OC(c2ccc(O)cc2)(c2ccc(O)cc2)c2ccccc21 | 14.6% and 3.81% |
| O=c1ccc2ccccc2o1 | -0.417% and -9.49% |
| CN(C)/N=N/c1nc[nH]c1C(N)=O | 27.5% |
| CC(O)C(=O)O (configuration not stated) | -16.3% |
| O=C(O)CCCCC(=O)O | -28.1% |
| CC/C(=C(/CC)c1ccc(O)cc1)c1ccc(O)cc1 | -0.375% |
| CC(C)(Oc1ccc(Cl)cc1)C(=O)O | -16.7% |
| Nc1ccc(C(=O)O)cc1 | 0.621% |
| C[C@]12CC[C@@H]3c4ccc(O)cc4CC[C@H]3[C@@H]1CC[C@@H]2O | 6.82% |
| CN(C)C(=S)SC(=S)N(C)C | 0.136% |
